The text below walks through data of PubChem BioAssay (NCI).

Each structure is given as a SMILES string. “And” between values parts separate entries of the source, which are not always exact repeats. Equal entries are not always repeated. This is part of a sample that, as a whole, favours compounds with a hit. Of some 83,000 tested, about 20% had one in any assay.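 How to read the values: 0–100, growth inhibition (40 = 60% inhibited); 0, no net growth; -100 to 0, cell death (-40 = 40% of starting cells died; -100 = all dead).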 A number with no mark means an inactive call. The source made the active and inactive calls. How the source made its calls: active means growth percent below 10; inactive means the rest.

The assay deals with MDA-MB-468 breast. The assay is described as follows: NCI-60 one-dose screen, 48 h (100 = growth as untreated, 0 = no growth, -100 = all killed). Conditions: 10 µM unless noted.
As for `CC(=O)O.CN1[CH-]N(Cc2ccc(C#N)cc2)c2ccccc21.[Ag+]`, the growth was 97%.

On to `CN1CCN(CC(=O)Nc2ccc3ncnc(Nc4ccc(Oc5cccc(C(F)(F)F)c5)c(Cl)c4)c3c2)CC1`, for which the growth is -61.3% (active).

Turning to `COc1cc(NCCCCCNC(C)(C)C)c2ncccc2c1`, the growth is -6.36% (active).

On to `O=S(=O)(Nc1ccc(OC(F)F)cc1)c1ccc(-c2cnc(C3CC3)o2)cc1`, for which the growth was -9.07% (active).

In the case of `CCOC(=O)C1=C(C)NC(SCc2nnc(-c3ccc(Cl)cc3)o2)=NC1c1ccc(Cl)cc1Cl` (stereo not given), the growth was 88.4%.

As for `Clc1cccc(/C=N/Nc2nc(N/N=C/c3cccc(Cl)c3)nc(N3CCCCC3)n2)c1`, the growth is 76.3%.

As for `COc1cccc(Nc2nc(NCCO)c3ccccc3n2)c1`, the growth was 75.7%.

For `O=[N+]([O-])c1ccc(NC2CCCCC2)nc1`, the growth is 110% and 99.8%.

`Cc1n[nH]c2ccc(Br)cc2c1=O`: the growth is 99.9%.

With `COc1ccc2cc(-c3nn(-c4ccc(C(=O)O)cc4)cc3CO)ccc2c1`, the growth was 109%.

Take `COc1cc(OC)cc(C2=C3CC[C@@H]4[C@H](CC[C@]5(C)C(=O)CC[C@@H]45)C3=CC3C(O)c4cccnc4N4C(=O)COC234)c1` (stereo not given in full): the growth was 105%.

As to `CNCCCNc1nc2ccccc2c2c(=O)c3cc(F)ccc3sc12`, the growth was -57.3% (active).

In the case of `COc1cc(-c2cc3cc(O)ccc3oc2=O)cc(OC)c1OC`, the growth was 106%.

For the molecule `CCn1c(Sc2nnc(NC(C)=O)s2)nc2c1c(=O)n(C)c(=O)n2C`, the growth is 87.5%.

Turning to `COc1cc(/C=C2\C(=O)Nc3cc(C)c(O)cc32)cc(OC)c1OC`, the growth was 29.3%.

As to `COc1cccc(Nc2ncnn3ccc(CN4CC[C@@H](N)[C@H](O)C4)c23)c1`, the growth is -42.4% (active).

Take `[O-]/[N+](=C\c1ccc(-n2cc(Cc3ccccc3Cc3cn(-c4ccc(/C=[N+](/[O-])c5ccccc5)cc4)nn3)nn2)cc1)c1ccccc1`: the growth was 96.6%.

For `CCN1CCN(CC(=O)Nc2nc3ccc(NCc4ccc(Br)cc4)cc3s2)CC1`, the growth is 61.1%.

Regarding `CCc1ccc(SC2c3ccc(N(CC)CC)cc3Oc3nc(N)c(C#N)c(N)c32)cc1` (stereo not given), the growth is -41% (active).

For the molecule `c1ccc(-c2n[nH]c(-c3ccccn3)n2)nc1`, the growth is 100%.

Take `CCC(CC)C(=O)OC(C)COc1ccc(C(C)(C)C)cc1` (stereo not given): the growth was 94.6%.

With `COc1cc(Cn2c(-c3nonc3N)nc3ccccc32)ccc1C`, the growth is 40.9%.

In the case of `NC[C@H](O)c1ccc(O)c(O)c1`, the growth is 111%.

In the case of `Cn1ccnc1C(=O)/C=C/c1ccc(CC(=O)NC2CCCCC2)cc1`, the growth is -6.65% (active).

On to `Cc1cc(F)ccc1S(=O)(=O)Nc1cc(-c2c(O)ccc3ccccc23)c(O)c2ccccc12`, for which the growth was -1.51% (active).

On to `O=C1Nc2ccccc2/C1=C/C(=O)c1ccc(N2CCOCC2)cc1`, for which the growth was 85%.

As for `O=C(Nc1ccccc1C(F)(F)F)C1=NCCCCN1`, the growth is 94.8%.

For the molecule `O=c1ccn2nc3ccccc3c2[nH]1`, the growth is 95.5%.

For `CC(C)(C)c1ccc(S(=O)(=O)N[C@H]2CC[C@H]3[C@@H]4CCc5cc(OS(=O)(=O)O)ccc5[C@H]4CC[C@]23C)cc1`, the growth is 58.6%.

For `O=C(CN1C(=O)c2ccccc2S1(=O)=O)Nc1nc(-c2cc3ccccc3oc2=O)cs1`, the growth was 100%.

Turning to `Cn1cc(-c2csc(-c3cccc(F)c3)n2)c2cccnc21`, the growth was -49.6% [100 µM] (active).

For the molecule `Cc1ccc2oc(=O)cc(-c3sc(N4CCCCC4)nc3-c3ccccc3)c2c1`, the growth is 102%.

For `CC1CCN(Cc2ccc(NC(=O)c3cc4ccc5cccnc5c4[nH]3)cc2)CC1`, the growth is 21%.

In the case of `NC1CCC(Nc2nc(NCc3ccc(-c4cccs4)nc3)c3ncn(C4CCCC4)c3n2)CC1` (stereo not given), the growth is -65.8% (active).

With `N#CC(=C1SCS1)[N+](=O)[O-]`, the growth is -4.62% (active).

Regarding `CC(=O)/C=C/c1cc2cc(Cl)ccc2[nH]c1=O`, the growth is 82.9%.

On to `CCN1C(=O)N(CC)C2NC(SC)=NC21` (stereo not given), for which the growth is 103%.

Take `CCCCNC(=O)Oc1ccc(/C(=C(/C)Cc2ccc(OC)cc2)c2ccc(OCCN3CCCC3)cc2)cc1`: the growth is 53.5%.

Regarding `O=c1[nH]c(=O)[nH]c(=S)[nH]1`, the growth is 95.8%.

As to `O=c1c2ccccc2c(=O)c2c1sc1c(=O)c3ccc(O)cc3c(=O)c12`, the growth is -43.6% (active).
